Measured values: PubChem BioAssay (NCATS)
“And” between values parts separate entries of the source, which are not always exact repeats. Identical values can stand only once. Results filed as inconclusive are left out. The source made the active and inactive calls. Unless noted, the call rests on the fitted dose curve; in most records, active means well fitted curve in the direction sought with a large enough effect; inconclusive means small, poorly fitted or top-dose-only effect, or another doubt; inactive means no such curve, though single readings can be large; an effect the other way counts as inactive or inconclusive.

Columns and labels:
[1] = qHTS for differential inhibitors of proliferation of Plasmodium falciparum line Dd2 (AID 1882); details: Potency: Plasmodium falciparum Dd2 proliferation inhibition; further: nearly all actives have a fitted effect of over 65% in size
In short: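 SYBR Green DNA fluorescence (ex 485, em 535 nm) after overnight lysis quantifies parasite growth; compound exposure lasted 72 h at 37 C on infected red cells at 2.5% hematocrit, 0.3% parasitemia (final). Artemisinin 0.29 uM and vehicle wells define normalization.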

[2] = molecular target: ATP-dependent DNA helicase Q1 (Homo sapiens) (UniProt P46063); assay: qHTS Validation Assay for Inhibitors of RecQ-Like Dna Helicase 1 (RECQ1) (AID 2353); further: potency means the concentration at half of the fitted maximal effect
In short: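 RECQ1T1 50 nM; forked duplex (20 bp + 30-nt ss tails) 200 nM, ATP 2 mM final; pH 8.0, 2 mM MgCl2, 2.5 ug/ml poly(dI-dC); 15 min compound preincubation; discontinuous kinetic read over 2 h at RT.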

[3] = molecular target: RecQ-like DNA helicase BLM (Homo sapiens) (UniProt P54132); assay: qHTS Validation Assay for Inhibitors of Bloom's syndrome helicase (BLM) (AID 2364); further: potency means the concentration at half of the fitted maximal effect
In short: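 BLM 50 nM in 25 mM Tris-HCl pH 8.0, 5 mM NaCl, 2 mM MgCl2, 1 mM DTT, 0.01% Tween-20, 2.5 ug/ml poly(dI-dC); 15 min cpd preinc, RT. Start: 200 nM forked DNA + 2 mM ATP (final). TAMRA read, 2 reads 2 h apart.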

[4] = Cytometric Cell-Based qHTS for Inhibitors of the mTORC1 Signaling Pathway in MEF (Tsc2-/-, p53-/-) Cells (AID 2660);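 further: Tsc2 and p53 null MEFs carrying empty vector with compound for 24 h; percent of cells above a phospho-rpS6 to PI ratio cutoff in each well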
In short: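 Percent of cells positive for normalized phospho-S6 staining is reported, with the cutoff set from rapamycin (7.5 nM) versus DMSO wells. Tsc2-/-, p53-/- MEFs received compound for 24 hrs.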

[5] = High Content Imaging Cell-Based qHTS for Inhibitors of the mTORC1 Signaling Pathway in MEF (Tsc2-/-, p53-/-) Cells (AID 2666); details: at 38.3 µM (top of the series);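 further: percent of cells scored positive for phospho-rpS6 Ser235/236 immunostaining by imaging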
In short: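 Inhibition of rpS6 phosphorylation is measured by immunofluorescence imaging in empty-vector Tsc2-/-, p53-/- mouse embryonic fibroblasts after 24 hrs compound exposure at 37 degree Celsius. Results are reported as % positive cells per well.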

[6] = High Content Imaging Cell-Based qHTS for Inhibitors of the mTORC1 Signaling Pathway in MEF Cells (AID 2667);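 further: Tsc2-/- p53-/- MEFs stably re-expressing wild-type Tsc2 exposed 24 h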
In short: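 Fixed-cell imaging of phospho-S6 (Ser235/236, Alexa-488) after 24 hrs of compound treatment at 37 degree Celsius. Signal was normalized to Hoechst, and thresholds from the highest and lowest wells split cells into % active versus % non-active.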

[7] = Cytometry Cell-Based qHTS for Inhibitors of the mTORC1 Signaling Pathway in MEF cells (AID 2668);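 further: Tsc2-/- p53-/- mouse embryonic fibroblasts stably re-expressing wild-type Tsc2; percent cells positive for phospho-rpS6 Ser235/236 relative to propidium iodide stain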
In short: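 Pathway inhibition in WT Tsc2-rescued Tsc2-/-, p53-/- MEFs is measured as the Alexa-488 phospho-rpS6 to propidium iodide intensity ratio after 24 hrs of compound at 37 degree Celsius. PI-stained cell number gives viability.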

[8] = molecular target: Ubiquitin carboxyl-terminal hydrolase 2 (Homo sapiens) (UniProt O75604); assay: qHTS Validation Assay for Inhibitors of Ubiquitin-specific Protease USP2a Using CHOP2 as the Reporter (AID 463106); further: potency means the concentration at half of the fitted maximal effect
In short: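 Inhibition is expressed relative to NEM as the full-inhibition control, with concentration-response curves classed by fit quality, magnitude and activity. Enzyme (USP2 core, 10nM) meets 25nM Ub-CHOP2 after compound preincubation; readings are taken at 60min.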

[9] = molecular target: DNA polymerase III PolC-type (Bacillus subtilis (strain 168)) (UniProt P13267); assay: qHTS Validation Assay for the Inhibitors of DNA Replication in Gram-Positive Bacteria (AID 485295); further: potency means the concentration at half of the fitted maximal effect
In short: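 Primed replication of single-stranded M13Gori by a four-protein B. subtilis holoenzyme is measured at room temperature. Double-stranded product is quantified by PicoGreen fluorescence after an EDTA stop; inhibition is scaled between DMSO and EDTA controls.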

[10] = molecular target: Tumor susceptibility gene 101 protein (Homo sapiens) (UniProt Q99816); assay: qHTS Validation Assay for Iinhibitors of HIV-1 Budding by Blocking the Interaction of PTAP/TSG101 (AID 485342; calls by dose curve)
In short: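 Fluorescence anisotropy measured PTAP-Tsg101 interaction. Final concentrations were 10 uM protein domain and 50 nM labeled peptide, equilibrated 20 min at room temperature.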

[11] = molecular target: Beta-2 adrenergic receptor (Homo sapiens) (UniProt P07550); assay: qHTS validation assay of beta-arrestin-biased ligands of beta2-adrenergic receptor (AID 485366)
In short: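 Screening used a titration range of up to 46 microM in a beta-arrestin recruitment Tango luciferase assay. Cells in 1% FBS medium were treated 18 hr at 37 degrees C, and luminescence was normalized to %Activity.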

[12] = molecular target: ATP-dependent 6-phosphofructokinase (Trypanosoma brucei brucei) (UniProt O15648); assay: qHTS Validation Assay to Find Inhibitors of T. brucei phosphofructokinase (AID 485368); further: potency means the concentration at half of the fitted maximal effect
In short: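 PFK-generated ADP was measured after 45 min at room temperature using ADP-Glo. The reaction contained 0.5 mM F6P and 0.1 mM ATP.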

[13] = molecular target: Thioredoxin reductase 1, cytoplasmic (Rattus norvegicus) (UniProt O89049); assay: qHTS Assay for Substrates of Mammalian Selenoprotein Thioredoxin Reductase 1 (TrxR1) (AID 488772);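 further: a drop in NADPH fluorescence below the no-compound background marks a TrxR1 substrate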
In short: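 In this dual-purpose format, potential substrates are identified from the first fluorescence read after selenite addition, not from the 8-minute delta. Rat enzyme is preincubated with NADPH and then with compound at ~22 deg C.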

[14] = molecular target: Flap endonuclease 1 (Homo sapiens) (UniProt P39748); assay: qHTS Validation Assay for the Inhibitors of Human Flap endonuclease 1 (FEN1) (AID 488816); further: potency means the concentration at half of the fitted maximal effect
In short: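 Steps: add FEN1 (10 nM reagent) or buffer only; pin compounds; hold 15 min at room temperature; start with substrate, 50 nM final; read at 0 and 15 min; correct, normalize and fit a four-parameter Hill curve.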

[15] = molecular target: M-phase phosphoprotein 8 (Homo sapiens) (UniProt Q99549); assay: qHTS Validation Assay for Inhibitors for MPP8 Chromodomain Interactions with Methylated Histone Tails (AID 488949); further: potency means the concentration at half of the fitted maximal effect; nearly all actives have a fitted effect of over 55% in size
In short: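 Disruption of the preformed MPP8–trimethyl-H3K9 peptide complex (both 50 nM, 30 min, RT) is measured after 30 min compound exposure, using AlphaScreen proximity beads; aurintricarboxylic acid titration serves as plate control.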

[16] = molecular target: Chromobox protein homolog 1 (Homo sapiens) (UniProt P83916); assay: qHTS Validation Assay for Inhibitors of HP1-beta Chromodomain Interactions with Methylated Histone Tails (AID 488953); further: potency means the concentration at half of the fitted maximal effect; nearly all actives have a fitted effect of over 50% in size
In short: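 Disruption of preformed HP1-beta:H3K9me3 peptide complexes (both 50 nM, PBS pH 7.4 with 0.01% Tween-20) is measured by AlphaScreen after 30 min compound exposure at room temperature, using streptavidin donor and nickel chelate acceptor beads at 10 ug/mL final.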

[17] = molecular target: Methanococcus maripaludis chaperonin (MmCpn) (UniProt Q6LX38); assay: High-Throughput Screening for Modulators of Cytosolic Chaperonin Activity: MmCpn Primary Screen (AID 488978);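 further: 50 nM MmCpn enzyme hydrolysing 30 µM ATP at 37 °C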
In short: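 Measures ATPase turnover of the M. maripaludis chaperonin (50 nM final) against 30 uM ATP over 10 min at 37C, with compound added 5 min beforehand at room temperature. ADP is quantified by HTRF immunodetection.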

[18] = molecular target: Transient receptor potential cation channel subfamily V member 1 (Homo sapiens) (UniProt Q8NER1); assay: HTS Assay for Compounds that Act as Enhancers of the Vanilloid Receptor 1 (AID 488979)
In short: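 TRPV1-expressing cells loaded with Fluo-8 calcium dye; compounds added and calcium influx read kinetically for 3 min (agonist phase), then capsaicin at EC20 added and read 2 min more for enhancement. Fluorescence ex 480/em 520 nm.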

[19] = molecular target: Thyrotropin receptor (Homo sapiens) (UniProt P16473); assay: qHTS Assay for Antagonists of the Thyroid Stimulating Hormone Receptor (AID 488980)
In short: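 Cells expressing human TSHR (HEK293) are dispensed in HBSS/HEPES containing 70 uM RO 20-1724, compound is added, then TSH at EC80 (4 nM final). Antibody in lysis buffer follows, 30 minutes at room temperature before HTRF detection.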

[20] = molecular target: D(1A) dopamine receptor (Homo sapiens) (UniProt P21728); assay: HTS Assay for Allosteric Agonists of the Human D1 Dopamine Receptor: Primary Screen for Agonists (AID 488981)
In short: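 Tetracycline-induced HEK293 T-REx cells force-coupled to calcium signalling were incubated overnight at 30 C and dye-loaded at room temperature. Calcium flux over 180 s after compound addition flagged agonists; a further 180 s read after EC20 dopamine flagged potentiators.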

[21] = molecular target: D(1A) dopamine receptor (Homo sapiens) (UniProt P21728); assay: HTS Assay for Allosteric Agonists of the Human D1 Dopamine Receptor: Primary Screen for Antagonists (AID 488983);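 further: calcium flux response to an EC80 dopamine challenge measured with no-wash dye; nearly all actives have a fitted effect of over 65% in size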
In short: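 Kinetic fluorescence at 1 cycle/sec tracked intracellular calcium in force-coupled, tetracycline-inducible HEK293 T-REx D1 cells. Loss of response to an EC80 dopamine dose, given 180 s after compound, marked antagonists.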

Measured: Potency

Chain of D(1A) dopamine receptor (Homo sapiens) (P21728 whole entry, looked up): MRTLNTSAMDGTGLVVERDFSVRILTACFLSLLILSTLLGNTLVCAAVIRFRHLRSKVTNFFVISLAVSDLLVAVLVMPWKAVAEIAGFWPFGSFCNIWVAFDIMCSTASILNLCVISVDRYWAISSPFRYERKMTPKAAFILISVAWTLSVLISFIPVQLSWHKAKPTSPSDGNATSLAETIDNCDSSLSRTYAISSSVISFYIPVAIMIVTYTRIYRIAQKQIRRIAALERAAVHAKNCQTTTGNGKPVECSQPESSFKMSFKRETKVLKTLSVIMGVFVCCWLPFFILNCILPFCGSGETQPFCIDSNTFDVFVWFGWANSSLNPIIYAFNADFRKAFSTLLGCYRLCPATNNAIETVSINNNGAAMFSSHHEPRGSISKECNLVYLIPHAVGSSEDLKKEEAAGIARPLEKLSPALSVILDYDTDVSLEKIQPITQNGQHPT
Chain of M-phase phosphoprotein 8 (Homo sapiens) (Q99549 whole entry, looked up): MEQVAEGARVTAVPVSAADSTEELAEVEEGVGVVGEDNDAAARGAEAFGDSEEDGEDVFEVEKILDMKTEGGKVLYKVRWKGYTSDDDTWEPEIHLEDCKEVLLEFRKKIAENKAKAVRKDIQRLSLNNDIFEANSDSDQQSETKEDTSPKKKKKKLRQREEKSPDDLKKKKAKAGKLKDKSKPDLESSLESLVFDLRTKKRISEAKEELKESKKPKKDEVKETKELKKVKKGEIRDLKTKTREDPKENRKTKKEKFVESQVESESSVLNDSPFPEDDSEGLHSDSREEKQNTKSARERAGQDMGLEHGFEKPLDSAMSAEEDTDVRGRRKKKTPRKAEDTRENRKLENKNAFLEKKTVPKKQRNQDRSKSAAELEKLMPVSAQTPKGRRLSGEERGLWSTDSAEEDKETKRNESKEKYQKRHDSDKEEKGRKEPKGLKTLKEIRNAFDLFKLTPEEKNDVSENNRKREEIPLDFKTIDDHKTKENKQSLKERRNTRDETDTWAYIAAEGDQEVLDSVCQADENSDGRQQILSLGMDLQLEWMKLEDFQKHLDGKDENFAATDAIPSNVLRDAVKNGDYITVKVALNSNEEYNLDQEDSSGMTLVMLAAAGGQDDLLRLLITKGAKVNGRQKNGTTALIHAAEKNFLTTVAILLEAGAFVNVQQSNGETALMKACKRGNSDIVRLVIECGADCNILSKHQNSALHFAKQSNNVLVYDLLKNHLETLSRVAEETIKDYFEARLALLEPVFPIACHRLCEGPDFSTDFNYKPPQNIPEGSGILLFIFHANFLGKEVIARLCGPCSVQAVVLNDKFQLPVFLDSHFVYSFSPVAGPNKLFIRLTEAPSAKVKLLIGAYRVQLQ
Chain of DNA polymerase III PolC-type (Bacillus subtilis (strain 168)) (P13267 whole entry, looked up): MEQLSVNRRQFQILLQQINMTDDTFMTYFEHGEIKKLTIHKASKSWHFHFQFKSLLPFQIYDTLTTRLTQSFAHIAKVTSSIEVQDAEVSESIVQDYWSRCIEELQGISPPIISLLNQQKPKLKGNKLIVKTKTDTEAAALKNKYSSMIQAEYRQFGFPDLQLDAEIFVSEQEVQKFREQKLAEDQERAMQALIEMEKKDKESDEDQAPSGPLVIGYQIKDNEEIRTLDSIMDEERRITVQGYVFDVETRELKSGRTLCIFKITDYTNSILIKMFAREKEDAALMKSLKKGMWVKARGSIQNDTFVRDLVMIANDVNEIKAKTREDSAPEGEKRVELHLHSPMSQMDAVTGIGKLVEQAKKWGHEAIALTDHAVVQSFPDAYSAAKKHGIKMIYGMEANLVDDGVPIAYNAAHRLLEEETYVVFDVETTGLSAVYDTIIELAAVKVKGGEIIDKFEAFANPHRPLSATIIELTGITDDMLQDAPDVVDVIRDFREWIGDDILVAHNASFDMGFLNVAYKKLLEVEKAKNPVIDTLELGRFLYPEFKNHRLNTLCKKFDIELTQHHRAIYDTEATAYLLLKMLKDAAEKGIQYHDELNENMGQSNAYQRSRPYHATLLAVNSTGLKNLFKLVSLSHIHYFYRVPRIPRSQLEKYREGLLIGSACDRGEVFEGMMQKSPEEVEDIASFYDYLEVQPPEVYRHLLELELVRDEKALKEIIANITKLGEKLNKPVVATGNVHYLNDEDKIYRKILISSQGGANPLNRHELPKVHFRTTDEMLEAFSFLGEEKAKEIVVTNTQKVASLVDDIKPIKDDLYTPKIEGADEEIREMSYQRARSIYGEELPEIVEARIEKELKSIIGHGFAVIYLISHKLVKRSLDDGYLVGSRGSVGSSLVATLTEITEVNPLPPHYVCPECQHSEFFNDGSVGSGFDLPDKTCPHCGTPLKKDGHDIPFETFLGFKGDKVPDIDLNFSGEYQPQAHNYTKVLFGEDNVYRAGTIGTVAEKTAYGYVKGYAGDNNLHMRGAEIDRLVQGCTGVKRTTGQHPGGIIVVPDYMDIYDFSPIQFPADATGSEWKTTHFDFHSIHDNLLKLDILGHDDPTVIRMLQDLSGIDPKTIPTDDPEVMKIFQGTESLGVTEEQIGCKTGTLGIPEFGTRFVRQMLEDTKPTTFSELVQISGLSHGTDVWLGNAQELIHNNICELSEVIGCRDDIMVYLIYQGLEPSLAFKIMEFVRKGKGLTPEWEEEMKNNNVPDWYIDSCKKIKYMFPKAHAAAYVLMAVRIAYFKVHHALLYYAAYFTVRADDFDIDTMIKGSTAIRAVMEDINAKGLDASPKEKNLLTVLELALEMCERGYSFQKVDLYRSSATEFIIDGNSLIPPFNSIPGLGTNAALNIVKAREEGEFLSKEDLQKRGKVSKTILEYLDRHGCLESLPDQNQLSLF
Chain of RecQ-like DNA helicase BLM (Homo sapiens) (P54132 whole entry, looked up): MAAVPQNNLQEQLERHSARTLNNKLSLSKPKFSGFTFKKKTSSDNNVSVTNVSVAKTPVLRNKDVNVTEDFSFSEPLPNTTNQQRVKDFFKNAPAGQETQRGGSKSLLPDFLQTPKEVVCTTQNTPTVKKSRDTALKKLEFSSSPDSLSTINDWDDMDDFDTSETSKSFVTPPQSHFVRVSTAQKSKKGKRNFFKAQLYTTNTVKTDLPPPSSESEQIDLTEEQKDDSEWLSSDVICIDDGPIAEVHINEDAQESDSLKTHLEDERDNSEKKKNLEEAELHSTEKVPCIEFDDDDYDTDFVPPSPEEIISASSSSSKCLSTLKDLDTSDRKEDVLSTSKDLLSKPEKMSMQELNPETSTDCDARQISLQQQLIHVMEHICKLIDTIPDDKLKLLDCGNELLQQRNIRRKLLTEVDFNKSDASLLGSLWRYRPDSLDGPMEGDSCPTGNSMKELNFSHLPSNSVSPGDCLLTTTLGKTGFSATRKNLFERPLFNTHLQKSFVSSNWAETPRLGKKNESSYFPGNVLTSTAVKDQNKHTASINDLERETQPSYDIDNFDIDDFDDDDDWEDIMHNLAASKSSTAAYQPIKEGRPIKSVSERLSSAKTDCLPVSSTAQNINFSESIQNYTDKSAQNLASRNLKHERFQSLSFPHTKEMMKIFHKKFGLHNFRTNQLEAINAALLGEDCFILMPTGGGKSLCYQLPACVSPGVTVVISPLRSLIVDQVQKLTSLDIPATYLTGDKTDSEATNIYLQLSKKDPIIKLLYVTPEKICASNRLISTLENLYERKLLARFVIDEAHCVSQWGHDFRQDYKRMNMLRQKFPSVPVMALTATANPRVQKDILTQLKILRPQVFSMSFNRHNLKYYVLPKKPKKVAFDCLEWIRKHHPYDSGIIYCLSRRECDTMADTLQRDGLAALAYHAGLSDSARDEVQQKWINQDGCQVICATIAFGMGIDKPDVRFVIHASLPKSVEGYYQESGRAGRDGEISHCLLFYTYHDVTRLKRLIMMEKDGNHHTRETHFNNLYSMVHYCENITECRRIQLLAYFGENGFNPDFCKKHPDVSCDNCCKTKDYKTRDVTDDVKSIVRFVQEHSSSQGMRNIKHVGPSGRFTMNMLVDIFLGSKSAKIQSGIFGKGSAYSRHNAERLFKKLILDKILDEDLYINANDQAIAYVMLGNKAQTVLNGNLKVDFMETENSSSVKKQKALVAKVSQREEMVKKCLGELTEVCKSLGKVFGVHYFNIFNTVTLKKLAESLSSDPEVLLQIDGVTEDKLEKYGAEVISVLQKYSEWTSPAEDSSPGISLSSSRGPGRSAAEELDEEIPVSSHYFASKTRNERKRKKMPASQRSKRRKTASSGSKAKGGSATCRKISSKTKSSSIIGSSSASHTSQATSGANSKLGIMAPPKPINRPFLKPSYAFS
Chain of ATP-dependent DNA helicase Q1 (Homo sapiens) (P46063 whole entry, looked up): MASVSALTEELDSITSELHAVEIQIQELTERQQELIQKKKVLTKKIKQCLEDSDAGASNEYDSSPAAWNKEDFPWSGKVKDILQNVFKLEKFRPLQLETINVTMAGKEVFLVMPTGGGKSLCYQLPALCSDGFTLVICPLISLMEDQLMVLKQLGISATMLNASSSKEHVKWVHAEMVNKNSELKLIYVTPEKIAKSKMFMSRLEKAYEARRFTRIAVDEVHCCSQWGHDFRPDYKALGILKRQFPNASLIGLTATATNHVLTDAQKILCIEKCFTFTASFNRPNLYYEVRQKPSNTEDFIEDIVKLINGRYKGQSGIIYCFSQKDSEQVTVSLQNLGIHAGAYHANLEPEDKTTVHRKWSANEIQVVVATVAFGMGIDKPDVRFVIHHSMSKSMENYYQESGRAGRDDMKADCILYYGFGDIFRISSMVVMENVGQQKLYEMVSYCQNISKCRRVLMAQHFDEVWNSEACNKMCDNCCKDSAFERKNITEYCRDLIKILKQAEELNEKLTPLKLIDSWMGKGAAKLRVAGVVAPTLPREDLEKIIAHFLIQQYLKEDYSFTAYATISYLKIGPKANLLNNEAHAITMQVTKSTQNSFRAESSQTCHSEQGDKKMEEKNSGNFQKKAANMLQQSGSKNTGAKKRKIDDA
Chain of Chromobox protein homolog 1 (Homo sapiens) (P83916 whole entry, looked up): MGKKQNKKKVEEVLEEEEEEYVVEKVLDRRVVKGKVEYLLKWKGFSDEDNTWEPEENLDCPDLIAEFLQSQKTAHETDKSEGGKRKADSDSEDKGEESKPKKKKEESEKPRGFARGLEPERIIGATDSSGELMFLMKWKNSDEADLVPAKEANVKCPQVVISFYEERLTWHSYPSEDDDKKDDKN

Nc1c(S(=O)(=O)O)cc(Nc2ccc(Nc3nc(Cl)nc(Nc4ccc(S(=O)(=O)O)cc4)n3)c(S(=O)(=O)O)c2)c2c1C(=O)c1ccccc1C2=O
active: [2] 1000 nM | [3] 6310 nM | [8] 4650 nM | [9] 5320 nM | [12] 2390 nM | [14] 947 nM | [15] 1.58 µM and 844 nM | [16] 1260 nM
inactive: all other assays above
